Compounds without any hit were thinned out: in the full panel of roughly 79,000, 15% have a hit. No stated cut-off is given here; in the data, active means growth inhibition above about 70%; inactive means the rest.
Tests used:
[1] = NCI Yeast Anticancer Drug Screen. Data for the rad50 strain (AID 155);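 further: 0% = growth of vehicle-only cultures of the same strain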; conditions: S. cerevisiae rad50 strain growth inhibition; at 50.0 µM; hits give high values
In short: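 Yeast carrying a defined DNA repair defect were exposed to test compounds, and growth was compared with vehicle-treated controls to give percent inhibition.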

[2] = NCI Yeast Anticancer Drug Screen. Data for the mec2-1 strain (AID 157); conditions: S. cerevisiae mec2-1 strain, at 50.0 µM, hits give high values
In short: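 Growth inhibition is read against vehicle-treated controls after compound exposure of the mec2-1 yeast strain, which is defective in DNA damage repair or cell cycle control.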

[3] = NCI Yeast Anticancer Drug Screen. Data for the sgs1 mgt1 strain (AID 161);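 further: 0% = growth of cultures given vehicle only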; conditions: S. cerevisiae sgs1 mgt1 strain, at 50.0 µM, hits give high values
In short: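 This yeast growth screen uses a strain with defined DNA-repair lesions; compound-treated growth is compared with vehicle-treated growth.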

[4] = NCI Yeast Anticancer Drug Screen. Data for the cln2 rad14 strain (AID 165);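 further: 0% = growth equal to vehicle treated cultures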; conditions: S. cerevisiae cln2 rad14 strain, at 50.0 µM, hits give high values
In short: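 Growth inhibition, relative to vehicle-treated controls, is the read-out. The test organism is a yeast strain with defined genetic alterations, cln2 rad14.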

[5] = NCI Yeast Anticancer Drug Screen. Data for the bub3 strain (AID 167); conditions: S. cerevisiae bub3 mutant strain, at 50.0 µM, hits give high values
In short: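 Compounds were applied to a genetically altered yeast strain carrying a cell-cycle control defect. Growth inhibition was scored against vehicle-treated controls.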

[6] = NCI Yeast Anticancer Drug Screen. Data for the mlh1 rad18 strain (AID 175); conditions: S. cerevisiae mlh1 rad18 strain growth inhibition; at 50.0 µM; hits give high values
In short: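 Cells of a genetically altered yeast strain, deficient in DNA damage repair, were treated with compound. Their growth was then compared with that of vehicle-treated cultures to give inhibition.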

Measured: growth inhibition

CCOC(CN(N=O)c1ccccc1C(C)C)OCC
inactive: [1] -3.95% | [2] 8.9% | [3] 7% | [4] -21.9% | [5] 3.55% | [6] -4.25%

CC(=O)C1C[C@]2(O)[C@@]3(C)CO[C@]2(C)CC1(O)C3 (some centres not stated)
inactive: [1] 3.45% | [2] 11.4% | [3] 17.9% | [4] 7.2% | [5] 20.2% | [6] 12.9%

CCOC(=O)CCC(C)(C#N)c1ccccc1 (configuration not stated)
inactive: [1] -2.35% | [2] 0.65% | [3] 2.5% | [4] -9.1% | [5] 5.75% | [6] -0.05%

COc1cc(/C(C#N)=C/c2ccccn2)c([N+](=O)[O-])cc1OC
inactive: [1] -7.9% | [2] -2% | [3] 6% | [4] -36.6% | [5] 4.5% | [6] -5.9%

Cc1cc(C)c(NS(=O)c2cccc(C(F)(F)F)c2)c(C)c1 (configuration not stated)
inactive: [1] -47.1% | [2] -26.5% | [3] -61% | [4] -9.75% | [5] -31.4% | [6] -43%

O=C(Nc1cc(Cl)ccc1Cl)Oc1ccc(Cl)cc1C(=O)c1ccccc1
inactive: [1] -45% | [2] -10.4% | [3] -37.8% | [4] -16.8% | [5] -35.4% | [6] -56.9%

CC1CCOC(c2ccc(O)cc2)O1 (configuration not stated)
inactive: [1] -4.05% | [2] -13.1% | [3] -4.65% | [4] -29.3% | [5] -14.4% | [6] -3.75%

O=C1OC2C(O)C(N(O)c3ccccc3)OC2[C@@H]1O (some centres not stated)
inactive: [1] 1.85% | [2] 17.5% | [3] 21.9% | [4] 9.2% | [5] 21.8% | [6] 15.1%

CCOC(=O)C(Cc1cn(S(=O)(=O)c2ccc(C)cc2)cn1)P(=O)(OCC)OCC (configuration not stated)
inactive: [1] -34.5% | [2] -4.45% | [3] -13.4% | [4] 14.2% | [5] -16.7% | [6] -14.3%

CC(=O)c1cccc(NC(=O)OC2CCCC(C)C2)c1 (configuration not stated)
inactive: [1] 29.8% | [2] 60.7% | [3] 59.6% | [4] 19.4% | [5] 54% | [6] 43.1%

C/C(=N\NC(=O)C1CCCO1)c1cccc2ccccc12 (configuration not stated)
inactive: [1] 3.1% | [2] 11.5% | [3] 5.55% | [4] 17% | [5] 3.9% | [6] 3.55%

O=C(O)c1nnn(Cc2ccccc2)c1C(=O)O
inactive: [1] 7.75% | [2] -6% | [3] -17.6% | [4] 2.35% | [5] 15.8% | [6] 20%

C=CNC(=O)NC(=O)CSc1nnc(-c2ccccc2NC(=O)C(F)(F)F)c(=O)[nH]1
inactive: [1] 5.7% | [2] -4.95% | [3] -4% | [4] 14.9% | [5] 30.9% | [6] 5.4%

Cc1ccc(/C=N/NC(=O)c2ccc(C)cc2)cc1
inactive: [1] -14.9% | [2] -10.2% | [3] -4.5% | [4] -13.7% | [5] -16.2% | [6] -11.9%

COc1ccc(NC(=O)Nc2ccc(-c3ccc(NC(=O)Nc4ccc(OC)cc4)c(C)c3)cc2C)cc1
inactive: [1] -30.1% | [2] -41.4% | [3] -8.5% | [4] -3.25% | [5] -24.1% | [6] -23.6%

COC(=O)CSSCc1ccccc1
inactive: [1] 3.5% | [2] 1.5% | [3] 3.65% | [4] -26.1% | [5] -28.1% | [6] 6.35%

COc1cc(CC(=O)c2ccc3c(c2)OCO3)cc(OC)c1OC
inactive: [1] -9.95% | [2] -5.15% | [3] -8.95% | [4] -15.5% | [5] 4.75% | [6] -25.3%

Fc1ccc(CN2COc3c(ccc4cccnc34)C2)c(F)c1
inactive: [1] 57.6% | [2] 43.6% | [3] 57.1% | [4] 29.6% | [5] 49% | [6] 52.2%

CCCCC1(C#Cc2ccccc2)Sc2ccccc2N1C (configuration not stated)
inactive: [1] -9.9% | [2] -8.45% | [3] 9.25% | [4] -21.9% | [5] -7.9% | [6] 2.25%

O=c1c2cc([N+](=O)[O-])ccc2n2n1Cc1ccccc1CC2
inactive: [1] -12.8% | [2] -0.9% | [3] -6.5% | [4] 21.5% | [5] 18.5% | [6] -16.4%

c1ccc(N2CCSCC2)cc1
inactive: [1] 2.95% | [2] -5.45% | [3] -21.9% | [4] -6.25% | [5] 0.3% | [6] -7.15%

CCOc1ccc2nc(SCCl)sc2c1
inactive: [1] 6.1% | [2] -2.7% | [3] 7.65% | [4] -14.9% | [5] -35.1% | [6] 2.8%
